CYP2C9 inhib – blocks human cytochrome P450 2C9 | inhibition, % at 5 µM | AID 777 | CYP2C9 Supersomes, luciferin-H conversion, luminescence | 96,000 compounds, 20% hits;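 active = blocking of liver enzyme CYP2C9 beyond about 50% at 5 µM, limit read from the data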
CYP2C19 act – increases human CYP2C19 enzyme activity; P33261; recombinant CYP2C19, luciferin-H EGE luminescence; hits give high values; 0 = fully inhibited enzyme, 1 = untreated enzyme; activation factor at 5 µM; 96,000 tested, under 10 active; AID 1025;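 active = activation factor of at least 2 at 5 µM in the primary screen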;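 also: 0 = wells with 2.5 mM tranylcypromine and 1 = vehicle-only wells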
Target sequence (P33261 whole entry, looked up): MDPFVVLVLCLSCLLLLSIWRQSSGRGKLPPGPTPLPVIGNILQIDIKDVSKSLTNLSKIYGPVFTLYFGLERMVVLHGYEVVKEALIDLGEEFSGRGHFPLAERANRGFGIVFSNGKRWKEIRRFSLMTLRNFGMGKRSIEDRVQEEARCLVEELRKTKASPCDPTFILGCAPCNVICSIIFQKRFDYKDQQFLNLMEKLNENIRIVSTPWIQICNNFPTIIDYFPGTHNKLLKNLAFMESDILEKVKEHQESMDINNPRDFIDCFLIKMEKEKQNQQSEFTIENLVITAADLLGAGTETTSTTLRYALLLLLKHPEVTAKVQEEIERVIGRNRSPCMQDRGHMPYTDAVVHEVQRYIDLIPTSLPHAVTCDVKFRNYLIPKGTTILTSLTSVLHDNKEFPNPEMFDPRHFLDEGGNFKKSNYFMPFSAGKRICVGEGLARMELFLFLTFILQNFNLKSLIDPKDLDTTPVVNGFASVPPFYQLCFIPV
PTK2B oligo ant – Pyk2 (human) oligomerization antagonism; Q14289; Q293 cells, Pyk2 FERM NanoBiT luminescence; hits give low values; z-score (the deposit names both 25 µM and 10 µM); 99,000 compounds, 0.83% hits;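 active = Z-score of -3 or lower, scaled per plate to the spread of control and sample wells; inactive = z-score above -3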;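 also: negative z-score means lost luminescence so less FERM oligomerization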
CYP2C19 inhib – inhibitors of human CYP2C19 | inhibition, % at 5 µM | 96,000 compounds, 21% hits | CYP2C19 Supersomes, luciferin-H EGE luminescence, 30 min | P33261;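 active = CYP2C19 inhibition above a set limit at 5 µM in the primary screen, cut at about 50% in these data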;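 also: plate controls were negative control wells for no effect and 2.5 mM tranylcypromine positive control for full effect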
CYP2C9 act – activators of human CYP2C9 | P11712 | recombinant CYP2C9, luciferin-H conversion, luminescence; hits give high values; factor 1 = untreated enzyme, 0 = blocked | activation factor at 5 µM | 96,000 compounds, 1.4% hits;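 active = activation factor of 2 or more for CYP2C9 at a 5 µM dose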;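 also: 0 = sulfaphenazole-blocked wells and 1 = vehicle-only wells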
* hit, by the source's call. An excerpt weighted towards active compounds, which were near 28% of everything screened.

Results for O=C(CN(Cc1ccccc1)S(=O)(=O)c1ccccc1)N/N=C/c1ccccc1[N+](=O)[O-] ?
CYP2C9 inhib: 65.1*; CYP2C19 act: 0.6; PTK2B oligo ant: -0.22; CYP2C19 inhib: 42.3; CYP2C9 act: 0.3

Results for COC(=O)C1=C(C)N(c2ccc(C(=O)OC)cc2)C(=O)C1 ?
CYP2C9 inhib: 18.5; CYP2C19 act: 0.8; PTK2B oligo ant: -0.83; CYP2C19 inhib: 20.5; CYP2C9 act: 0.8

Results for N=C1/C(=C\c2ccc(SCc3ccco3)o2)C(=O)N=C2SC=NN12 ?
CYP2C9 inhib: 73.6*; CYP2C19 act: 1; PTK2B oligo ant: 0.35; CYP2C19 inhib: -4.6; CYP2C9 act: 0.3

Results for COC(=O)c1ccc(NC(=O)CCNS(=O)(=O)c2cccc3nonc23)cc1 ?
CYP2C9 inhib: 26.2; CYP2C19 act: 0.3; PTK2B oligo ant: -0.82; CYP2C19 inhib: 72.2*; CYP2C9 act: 0.7

Results for CCOC(=O)c1cccc(NC(=O)CSc2nc(N)cc(N)n2)c1 ?
CYP2C9 inhib: 77.6*; CYP2C19 act: 0.4; PTK2B oligo ant: -1.59; CYP2C19 inhib: 64.1*; CYP2C9 act: 0.2

How did Cc1onc(-c2ccccc2)c1C(=O)Nc1sc2c(c1C(N)=O)CCC2 do in these assays?
CYP2C9 inhib: 43.2; CYP2C19 act: 0.5; PTK2B oligo ant: -0.03; CYP2C19 inhib: 47.9; CYP2C9 act: 0.6

How did COC(=O)C1=C(CSc2nnnn2C)NC(=O)NC1c1cc(C)ccc1C (stereo not drawn) do in these assays?
CYP2C9 inhib: 37.9; CYP2C19 act: 0.7; PTK2B oligo ant: -1.23; CYP2C19 inhib: 33.4; CYP2C9 act: 0.6

How did COc1cccc(-n2c(SCC(N)=O)nnc2-c2c[nH]c3ccccc23)c1 do in these assays?
CYP2C9 inhib: 30.7; CYP2C19 act: 0.1; CYP2C19 inhib: 89.2*; CYP2C9 act: 0.7

What do the screens show for `O=C(NCCN1CCOCC1)C1CC(=O)N(c2ccc(F)c(Cl)c2)C1` (stereo not drawn)?
CYP2C9 inhib: -14.9; CYP2C19 act: 1; PTK2B oligo ant: 0.77; CYP2C19 inhib: 2.1; CYP2C9 act: 1.1

Results for Cc1cc(C)nc(SCc2nnc(SCC(=O)N3CCCc4ccccc43)n2C)n1 ?
CYP2C9 inhib: -50.2; CYP2C19 act: 0.9; PTK2B oligo ant: 1.43; CYP2C19 inhib: 11.0; CYP2C9 act: 1.5

How did Cc1nc(SCC(=O)NCc2ccco2)c2c3c(sc2n1)CCCC3 do in these assays?
CYP2C9 inhib: 36.6; CYP2C19 act: 0.8; PTK2B oligo ant: -0.31; CYP2C19 inhib: 24.1; CYP2C9 act: 0.6

What do the screens show for `Cc1ccc(C)c(N2CCN(C(=O)c3ccc(NS(=O)(=O)c4c(C)noc4C)cc3)CC2)c1`?
CYP2C9 inhib: 96.9*; CYP2C19 act: 0.9; PTK2B oligo ant: -0.39; CYP2C19 inhib: 7.1; CYP2C9 act: 0

What do the screens show for `O=C(NC(C(=O)c1ccccc1)N1CCCCC1)c1ccccc1` (stereo not drawn)?
CYP2C9 inhib: 98.8*; CYP2C19 act: 0.2; PTK2B oligo ant: 0.89; CYP2C19 inhib: 76.7*; CYP2C9 act: 0

How did CC(C)Cn1c(-c2ccc(F)cc2)n[nH]c1=S do in these assays?
CYP2C9 inhib: 18.7; CYP2C19 act: 0.1; PTK2B oligo ant: -0.47; CYP2C19 inhib: 85.5*; CYP2C9 act: 0.8

How did Cc1ccccc1Cn1ccc(NC(=O)c2cnn3cccnc23)n1 do in these assays?
CYP2C9 inhib: 50.2*; CYP2C19 act: 0.5; PTK2B oligo ant: -0.67; CYP2C19 inhib: 45.2; CYP2C9 act: 0.5

Results for Cc1ccc(-c2nc(-c3cccnc3)no2)c(C)c1 ?
CYP2C9 inhib: 14.1; CYP2C19 act: 0.5; PTK2B oligo ant: -0.22; CYP2C19 inhib: 52.4*; CYP2C9 act: 0.9

How did O=C(Nc1ccccc1)c1cc(-n2cnnc2)ccc1Cl do in these assays?
CYP2C9 inhib: 12.2; CYP2C19 act: 1; PTK2B oligo ant: -0.24; CYP2C19 inhib: -0.4; CYP2C9 act: 0.9

Results for Cc1ccc(S(=O)(=O)N/N=C/c2cc(Br)c(C)o2)cc1 ?
CYP2C9 inhib: 97.0*; CYP2C19 act: 0.7; PTK2B oligo ant: 1.47; CYP2C19 inhib: 31.7; CYP2C9 act: 0

How did CCOC(=O)C1CCN(C(=O)CCCOc2ccccc2)CC1 do in these assays?
CYP2C9 inhib: 7.0; CYP2C19 act: 0.6; PTK2B oligo ant: 0.49; CYP2C19 inhib: 36.1; CYP2C9 act: 0.9

How did COc1ccc(N2CCN(C(c3ccccc3OC)c3nnnn3C3CCCC3)CC2)cc1 (stereo not drawn) do in these assays?
CYP2C9 inhib: 76.9*; CYP2C19 act: 0.2; PTK2B oligo ant: -2.88; CYP2C19 inhib: 76.5*; CYP2C9 act: 0.2

Compound activity (PubChem BioAssay)
